The values that follow come from PubChem BioAssay (Tox21).

Assay [1] is described as follows: qHTS RealTime-Glo MT Cell Viability Assay in HEK293 cells - 0 hour (AID 1224880). Further: top concentration of the series differs between compounds; nearly all actives have a fitted effect of over 45% in size. In short, it runs like this:
(§1)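 600 cells/well were plated with the nonlytic NanoLuc/prosubstrate reagent, pre-incubated 5 h, then given 23 nL of compound in DMSO. Incubation at 37 C for 40 h, with luminescence from viable-cell-reduced substrate read repeatedly from 0 h.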

Assay [2] is described as follows: A CellTox Green Cytotoxicity Assay to monitor cytotoxicity in HEK293 cells - 32 hour (AID 1224881). Further: nearly all actives have a fitted effect of over 40% in size. A digest of the protocol:
(§2)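 HEK293 cells, 600/well, were preincubated 5 hours and then exposed to compounds at 37 C for up to 40 hours. A cell-impermeant cyanine dye staining dead-cell DNA was read by fluorescence at 0, 8, 16, 24, 32 and 40 h time points.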

A short description of assay [3]: A CellTox Green Cytotoxicity Assay to monitor cytotoxicity in HepG2 cells - 32 hour (AID 1224883). Further: nearly all actives have a fitted effect of over 50% in size. Further: potency means the concentration at half of the fitted maximal effect. A digest of the protocol: (§3)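 HepG2 cells, 600/well, preincubated 5 h with CellTox Green dye, then exposed to Tox21 compounds in DMSO at 37 C for up to 40 h. Dead-cell DNA fluorescence read at the indicated time point.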
Assay [4] in a line: qHTS RealTime-Glo MT Cell Viability Assay in HepG2 cells - 16 hour (AID 1224885). Further: nearly all actives have a fitted effect of over 50% in size. In short, it runs like this: (§4)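 Cells + NanoLuc/prosubstrate dispensed (600 cells/well) → 5 h at 37 C/5% CO2 → compounds in DMSO transferred → 40 h incubation at 37 C, luminescence read at 0, 8, 16, 24, 32, 40 h.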
Assay [5] is described as follows: qHTS RealTime-Glo MT Cell Viability Assay in HEK293 cells - 24 hour (AID 1224886). Further: top concentration of the series differs between compounds; nearly all actives have a fitted effect of over 50% in size. In short, it runs like this: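 Tox21 10K qHTS, HEK293, 600 cells/well, RealTime-Glo reagent co-dispensed with cells; 5 h preincubation, compound by pintool, 37 C, luminescence at 0–40 h.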
Assay [6] can be described thus: qHTS RealTime-Glo MT Cell Viability Assay in HEK293 cells - 8 hour (AID 1224887). Further: top concentration of the series differs between compounds; nearly all actives have a fitted effect of over 50% in size. A digest of the protocol: as §1
Assay [7] is described as follows: A CellTox Green Cytotoxicity Assay to monitor cytotoxicity in HEK293 cells - 16 hour (AID 1224888). Further: nearly all actives have a fitted effect of over 35% in size. A digest of the protocol: as §2
A short description of assay [8]: qHTS RealTime-Glo MT Cell Viability Assay in HepG2 cells - 0 hour (AID 1224889). Further: nearly all actives have a fitted effect of over 50% in size. In short, it runs like this:
as §4

Assay [9] in a line: A CellTox Green Cytotoxicity Assay to monitor cytotoxicity in HepG2 cells - 0 hour (AID 1224882). Further: nearly all actives have a fitted effect of over 35% in size. A digest of the protocol:
as §3

Assay [10] is described as follows: A CellTox Green Cytotoxicity Assay to monitor cytotoxicity in HEK293 cells - 8 hour (AID 1224884). Further: nearly all actives have a fitted effect of over 35% in size. A digest of the protocol:
as §2

SMILES strings stand for the structures. Values without a mark were called inactive. Records with an inconclusive call do not appear. Active and inactive are the calls of the source. The call rests on the fitted dose curve; in most records, active means well fitted curve in the direction sought with a large enough effect in the repeat runs; inconclusive means weak or mixed curves; inactive means no such curve, though single readings can be large; an effect the other way counts as inactive or inconclusive.
On the % scale 0 is the no-effect control and ±100 the full control effect.

Regarding `CCc1nnc(NS(=O)(=O)c2ccc(N)cc2)s1`, the outcome in assay [1] and in assay [4] was inactive. For the same compound, the Potency result in [2], in [3], in [5], in assay [6], in assay [7] and in assay [8] was “inactive” each time.
On to `COc1cc2c(cc1N)oc1ccccc12`, for which the result in [1] and in [4] was inactive. Further, the Potency result in assay [2], in assay [3], in assay [7] and in assay [8] was “inactive” each time.
On to `O=c1[nH]cnc2c1ncn2[C@@H]1O[C@H](CO)[C@@H](O)[C@H]1O`, for which the call in assay [1] and in [4] was inactive. The Potency entry in [9], in assay [3], in assay [10], in assay [5], in assay [7] and in assay [8] was “inactive” each time.
`CC(C)=CCC[C@](C)(O)[C@@H]1CC=C(C)CC1`: the outcome in [1] and in assay [4] was inactive. The Potency result in [9], in [10], in [5], in assay [6], in assay [7] and in [8] was “inactive” each time. The Potency in [3] is 43.6 µM (active).
`CCCCCOc1ccc(C2SC(=O)NC2=O)cc1OCC` (centres undefined): the compound was called inactive in assay [1] and in [4]. In addition, the Potency entry in assay [2], in [10], in [5], in assay [6], in [7] and in assay [8] was “inactive” each time.
Regarding `CC(C)Nc1nc(N)nc(Cl)n1`, the compound was called inactive in assay [1] and in assay [4]. Besides, the Potency entry in assay [2], in [10], in assay [5], in assay [6], in assay [7] and in [8] was “inactive” throughout.
For the compound `CCOC(=O)C1CC(=O)C(=C(O)C2CC2)C(=O)C1` (centres undefined), the call in [1] and in [4] was inactive. Also, the Potency entry in assay [2], in assay [3], in [5], in assay [7] and in assay [8] was “inactive” each time.
Consider `CCC/C=C/CO`, for which the compound was classed as inactive in assay [1] and in assay [4]. The Potency entry in [9], in assay [3], in assay [10], in assay [5], in assay [6] and in assay [7] was “inactive” in each case. In [8], the Potency result is “inactive”.
As for `NC/C=C/C(=O)O`, the compound was called inactive in [1] and in assay [4]. Also, the Potency result in assay [9], in assay [3], in assay [10], in [5], in assay [6] and in assay [7] was “inactive” in each case. Also, the Potency result in assay [8] was “inactive”.
On to `COc1cc(C)ccc1C(C)C`, for which the call in assay [1] and in assay [4] was inactive. Also, the Potency result in assay [2], in assay [3], in assay [5], in assay [6], in assay [7] and in assay [8] was “inactive” throughout.
As for `ClC(Cl)Cl`, the outcome in assay [1] and in [4] was inactive. The Potency result in [9], in assay [3], in assay [10], in [5], in [6] and in assay [7] was “inactive” each time. The Potency result in [8] is “inactive”.
On to `NC1=NCC2c3ccccc3Cc3ccccc3N12` (centres undefined), for which the result in [1] and in [4] was inactive. For the same compound, the Potency result in [2], in assay [3], in [10], in assay [5], in assay [7] and in assay [8] was “inactive” each time.
With `NC(=O)NS(=O)(=O)c1ccc(Cl)cc1`, the result in [1] and in assay [4] was inactive. Besides, the Potency result in assay [9], in assay [3], in assay [10], in [5], in assay [6] and in assay [7] was “inactive” throughout. The Potency entry in assay [8] is “inactive”.
As for `NNS(=O)(=O)c1ccc(Oc2ccc(S(=O)(=O)NN)cc2)cc1`, the compound was called inactive in assay [1] and in assay [4]. Also, the Potency entry in [9], in assay [3], in [10], in assay [5], in assay [6] and in [7] was “inactive” throughout. In addition, the Potency entry in assay [8] was “inactive”.
As for `CC(C)(C)c1ccc(OC(=O)c2ccccc2O)cc1`, the compound was called inactive in assay [1] and in [4]. The Potency entry in assay [2], in [3], in assay [5], in assay [6], in [7] and in assay [8] was “inactive” in each case.
On to `CCOc1ccc(OCC)c(Cl)c1`, for which the compound was classed as inactive in assay [1] and in [4]. The Potency result in assay [9], in [3], in assay [10], in assay [5], in assay [6] and in assay [7] was “inactive” each time. Besides, the Potency entry in [8] was “inactive”.
Take `CCCOc1ccc2c(c1)CC[C@@H]1[C@@H]2CC[C@]2(C)C(OC)CC[C@@H]12` (some centres undefined): the compound was classed as inactive in [1] and in assay [4]. Also, the Potency entry in [2], in [3], in assay [10], in [5], in assay [7] and in assay [8] was “inactive” throughout.
Turning to `CN(C)CCOc1ccccc1Cc1ccccc1`, the compound was called inactive in assay [1] and in assay [4]. Also, the Potency entry in assay [2], in assay [10], in assay [5], in assay [7] and in assay [8] was “inactive” throughout.
Regarding `Cn1cnc2c(F)c(Nc3ccc(Br)cc3Cl)c(C(=O)NOCCO)cc21`, the result in assay [1] and in assay [4] was inactive. The Potency result in [9], in assay [10], in assay [5], in assay [6], in assay [7] and in assay [8] was “inactive” in each case. For the same compound, in assay [3], the Potency was 0.0379 µM (active).
Turning to `CNCCC(Oc1ccccc1OC)c1ccccc1` (centres undefined), the compound was classed as inactive in assay [1] and in assay [4]. For the same compound, the Potency entry in assay [9], in assay [3], in assay [10], in assay [5], in assay [7] and in assay [8] was “inactive” each time.
For the compound `NS(=O)(=O)c1cc(-c2nn[nH]n2)c(NCc2cccs2)cc1Cl`, the call in assay [1] and in assay [4] was inactive. Besides, the Potency result in [9], in assay [3], in [10], in [5], in assay [6] and in [7] was “inactive” in each case. Further, the Potency result in assay [8] is “inactive”.
In the case of `CN1CCC[C@@H]1Cc1c[nH]c2ccc(CCS(=O)(=O)c3ccccc3)cc12`, the call in assay [1] and in assay [4] was inactive. Also, the Potency result in [2], in assay [3], in assay [10], in assay [5], in assay [7] and in assay [8] was “inactive” each time.
Take `FC(F)(F)C(F)(F)C(F)(F)C(F)(F)C(F)(F)C(F)(F)C(F)(F)C(F)(F)Br`: the outcome in assay [1] and in [4] was inactive. In addition, the Potency entry in [9], in assay [3], in assay [5], in [6], in assay [7] and in assay [8] was “inactive” each time.
Regarding `CCCCCCn1c(=O)c2c(ncn2C)n(C)c1=O`, in [1], the call was inactive. The Potency entry in assay [9], in [3], in assay [10], in assay [5], in assay [6] and in assay [7] was “inactive” each time. For the same compound, the Potency result in [8] is “inactive”.
`C[C@@H]1CN(c2c(F)c(N)c3c(=O)c(C(=O)O)cn(C4CC4)c3c2F)C[C@H](C)N1`: the activity change, negative = cytotoxicity was -2.5% [at 15.8 µM] in assay [1], 4.31% [at 15.8 µM] in [5], 0.0014% [at 15.8 µM] in assay [6] and 5.84% [at 15.8 µM] in assay [8]. Also, the cytotoxicity in [9] was 5.9% [at 15.8 µM]. The cytotoxicity increase in assay [10] is -0.635% [at 15.8 µM]. For the same compound, the activity change, negative = cytotoxic in assay [4] is 0.182% [at 15.8 µM]. Further, the activity change in [7] was -0.126% [at 15.8 µM, hits give high values].
Regarding `CCCS(=O)c1ccc2nc(NC(=O)OC)[nH]c2c1` (centres undefined), the compound was called inactive in [1] and in assay [4]. Moreover, in assay [3], the Potency was 16.9 µM (active). In addition, the Potency result in [10], in assay [5], in assay [6], in assay [7] and in [8] was “inactive” in each case.
Regarding `C1CCOC1`, the call in [1] and in assay [4] was inactive. Besides, the Potency result in [3], in [5], in [7] and in assay [8] was “inactive” in each case.
Consider `FC(F)(F)C(Cl)(Cl)Cl`, for which the call in [1] and in assay [4] was inactive. The Potency result in assay [9], in assay [3], in [5], in [6], in [7] and in assay [8] was “inactive” each time.
For `CC1=NN(c2cc(Cl)c(S(=O)(=O)O)cc2Cl)C(=O)C1N=Nc1ccc(S(=O)(=O)O)cc1` (centres undefined), the Potency entry in [2], in [9], in [10], in assay [5], in assay [6] and in assay [7] was “inactive” each time. For the same compound, in assay [4], the outcome was inactive.
